Source: ChEMBL document CHEMBL3988442, “University of Dundee, Small-Polar-MMV Screening Library” (2021)
For some of these results: Results with a measured potency or affinity are listed apart.

Experiments:
Design in all cases: scale not given: direction of the effect not stated beside the values
[1] = molecular target: Protein translocase subunit SecA (Escherichia coli (strain K12)) (UniProt P10408); test: Assay to Identify E. coli SecA ATPase Inhibitors; type: functional; conditions: 30 µM
[2] = molecular target: T1, Ubiquitin-activating enzyme e1, putative (Leishmania donovani (strain BPK282A1)) (UniProt E9BSI1); test: Leishmania donovani Ubiquitin Activating Enzyme (LdE1); type: functional; conditions: 30 µM
T1 sequence (whole entry): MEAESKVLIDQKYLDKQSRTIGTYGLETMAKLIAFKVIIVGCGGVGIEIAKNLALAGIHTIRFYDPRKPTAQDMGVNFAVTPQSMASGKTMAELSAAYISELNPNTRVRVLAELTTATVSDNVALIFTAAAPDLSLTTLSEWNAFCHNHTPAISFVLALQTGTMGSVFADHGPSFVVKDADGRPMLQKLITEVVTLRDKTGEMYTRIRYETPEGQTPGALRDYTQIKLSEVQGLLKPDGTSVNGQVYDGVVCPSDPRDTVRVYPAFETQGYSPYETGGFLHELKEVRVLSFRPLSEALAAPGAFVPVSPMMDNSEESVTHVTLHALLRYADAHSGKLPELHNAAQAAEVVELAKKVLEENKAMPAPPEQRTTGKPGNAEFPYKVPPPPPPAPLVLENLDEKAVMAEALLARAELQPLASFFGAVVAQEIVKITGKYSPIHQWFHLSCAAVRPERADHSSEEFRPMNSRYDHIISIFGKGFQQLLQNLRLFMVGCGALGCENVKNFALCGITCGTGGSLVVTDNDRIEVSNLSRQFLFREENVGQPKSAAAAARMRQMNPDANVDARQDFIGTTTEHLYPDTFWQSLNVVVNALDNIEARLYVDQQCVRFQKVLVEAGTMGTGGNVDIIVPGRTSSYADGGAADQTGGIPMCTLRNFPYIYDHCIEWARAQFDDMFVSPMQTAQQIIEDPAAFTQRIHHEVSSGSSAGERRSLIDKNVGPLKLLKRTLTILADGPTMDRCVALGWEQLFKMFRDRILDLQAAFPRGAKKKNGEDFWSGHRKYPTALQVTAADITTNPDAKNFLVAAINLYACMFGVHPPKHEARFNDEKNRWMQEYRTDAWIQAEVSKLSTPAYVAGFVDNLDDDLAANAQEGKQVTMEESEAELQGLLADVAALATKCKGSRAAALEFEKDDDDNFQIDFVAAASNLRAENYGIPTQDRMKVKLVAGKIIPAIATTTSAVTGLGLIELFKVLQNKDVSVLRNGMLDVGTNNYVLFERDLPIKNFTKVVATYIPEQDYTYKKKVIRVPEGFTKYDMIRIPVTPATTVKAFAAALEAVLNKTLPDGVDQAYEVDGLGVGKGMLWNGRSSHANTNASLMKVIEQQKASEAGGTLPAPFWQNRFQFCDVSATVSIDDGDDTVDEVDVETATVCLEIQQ

[3] = molecular target: AMP-activated protein kinase, AMPK (Homo sapiens) (UniProt P54646+O43741+P54619+Q9UGJ0+Q9Y478+Q13131+Q9UGI9); test: AMP-dependent Kinase enzyme assay. An in vitro enzyme assay that detects ADP turnover that is directly proportional to AMPK activity. This uses naive AMPK that is activated during the assay with MK-8722; type: functional; conditions: 30 µM
[4] = molecular target: Sialic acid-binding Ig-like lectin 9 (Homo sapiens) (UniProt Q9Y336); test: Hs-Siglec9 ALPHAscreen SOP 20170721; conditions: 10 µM
Sequence of Sialic acid-binding Ig-like lectin 9 (Homo sapiens) (Q9Y336 whole entry): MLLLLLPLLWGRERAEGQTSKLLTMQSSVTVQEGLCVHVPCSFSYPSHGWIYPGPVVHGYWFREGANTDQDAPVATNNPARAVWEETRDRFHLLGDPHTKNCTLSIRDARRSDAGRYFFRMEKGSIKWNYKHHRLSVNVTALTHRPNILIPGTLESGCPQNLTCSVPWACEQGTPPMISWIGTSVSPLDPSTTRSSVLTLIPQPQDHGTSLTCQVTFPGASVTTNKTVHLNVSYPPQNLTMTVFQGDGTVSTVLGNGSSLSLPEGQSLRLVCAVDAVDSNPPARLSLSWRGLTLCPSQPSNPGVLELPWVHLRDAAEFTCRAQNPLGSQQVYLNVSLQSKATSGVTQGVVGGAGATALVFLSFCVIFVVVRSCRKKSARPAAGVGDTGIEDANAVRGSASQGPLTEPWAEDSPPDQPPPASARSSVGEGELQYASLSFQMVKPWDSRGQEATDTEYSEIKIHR

Trypanosoma cruzi = test: Trypanosoma cruzi phosphomannomutase and mannose-1-phosphate guanylyltransferase assay; type: functional; conditions: 10 µM
[5] = molecular target: T2, Arginase-2, mitochondrial (Homo sapiens) (UniProt P78540); test: in vitro enzyme assay to detect the production of urea directly proportional to the activity of Arginase II; type: functional; conditions: 33.3 µM; further: in the data most compounds retested in dose-response had high values
T2 sequence (whole entry): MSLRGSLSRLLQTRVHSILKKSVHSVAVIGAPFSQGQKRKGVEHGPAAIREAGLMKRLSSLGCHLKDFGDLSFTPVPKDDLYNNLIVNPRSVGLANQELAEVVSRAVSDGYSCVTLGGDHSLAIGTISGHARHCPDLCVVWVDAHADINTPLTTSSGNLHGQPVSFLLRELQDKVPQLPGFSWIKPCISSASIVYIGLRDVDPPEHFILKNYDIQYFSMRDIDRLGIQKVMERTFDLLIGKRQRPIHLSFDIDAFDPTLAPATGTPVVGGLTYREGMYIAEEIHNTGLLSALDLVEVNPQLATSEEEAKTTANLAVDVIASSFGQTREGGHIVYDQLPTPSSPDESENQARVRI

[6] = molecular target: T3, Proteasome subunit beta (Trypanosoma cruzi) (UniProt O96673); test: Trypanosoma cruzi proteasome chymotrypsin-like activity (TcProtChymo) assay.; further: in the data most compounds retested in dose-response had high values; type: functional; conditions: 9.37 µM
T3 sequence (whole entry): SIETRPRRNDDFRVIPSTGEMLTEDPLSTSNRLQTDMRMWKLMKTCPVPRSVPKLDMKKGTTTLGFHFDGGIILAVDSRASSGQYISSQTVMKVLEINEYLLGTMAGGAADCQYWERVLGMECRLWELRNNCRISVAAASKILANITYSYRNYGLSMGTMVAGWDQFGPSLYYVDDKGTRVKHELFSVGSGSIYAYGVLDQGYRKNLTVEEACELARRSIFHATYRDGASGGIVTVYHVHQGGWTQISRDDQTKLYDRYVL

Homo sapiens = species: Homo sapiens; test: To identify inhibition of the IFN signalling (Jak-Stat) pathway via expression of an eGFP reporter gene under the control of an IFN-stimulated response element (ISRE) containing MxA promoter.; type: functional; conditions: 30 µM
[7] = molecular target: T4, Tyrosyl-tRNA synthetase, putative (Trypanosoma cruzi (strain CL Brener)) (UniProt Q4DSP6); test: Trypanosoma cruzi tyrosyl tRNA synthetase (TcYRS) _High Tyrosine SOP; type: functional; conditions: 30 µM; further: in the data most compounds retested in dose-response had high values
T4 sequence (whole entry): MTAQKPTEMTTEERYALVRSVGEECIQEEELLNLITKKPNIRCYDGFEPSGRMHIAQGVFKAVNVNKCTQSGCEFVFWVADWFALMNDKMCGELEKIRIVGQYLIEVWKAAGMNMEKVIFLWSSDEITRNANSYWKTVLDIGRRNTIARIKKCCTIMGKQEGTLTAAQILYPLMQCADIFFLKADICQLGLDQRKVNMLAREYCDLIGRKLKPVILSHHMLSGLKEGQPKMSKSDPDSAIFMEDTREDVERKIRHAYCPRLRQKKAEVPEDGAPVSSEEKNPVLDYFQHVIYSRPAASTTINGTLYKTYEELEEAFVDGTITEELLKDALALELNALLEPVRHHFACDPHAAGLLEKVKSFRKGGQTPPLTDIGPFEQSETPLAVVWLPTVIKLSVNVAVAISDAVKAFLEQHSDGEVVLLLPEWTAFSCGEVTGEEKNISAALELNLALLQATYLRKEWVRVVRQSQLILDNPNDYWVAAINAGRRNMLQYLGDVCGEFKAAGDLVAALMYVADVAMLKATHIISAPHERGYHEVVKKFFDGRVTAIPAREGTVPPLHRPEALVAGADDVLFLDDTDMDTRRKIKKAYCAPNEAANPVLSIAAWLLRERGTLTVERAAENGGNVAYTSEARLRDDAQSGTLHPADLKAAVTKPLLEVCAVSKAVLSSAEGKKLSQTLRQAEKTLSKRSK

[8] = molecular target: T4, Tyrosyl-tRNA synthetase, putative (Trypanosoma cruzi (strain CL Brener)); test: Trypanosoma cruzi tyrosyl tRNA synthetase (TcYRS) SOP; type: functional; conditions: 30 µM
[9] = molecular target: Chromo domain-containing protein 1 (Saccharomyces cerevisiae (strain ATCC 204508 / S288c) (Baker's yeast)) (UniProt P32657); test: ScCHD-1 Enzyme Inhibition Assay; type: functional; conditions: 30 µM; further: in the data most compounds retested in dose-response had high values
Sequence of Chromo domain-containing protein 1 (Saccharomyces cerevisiae (strain ATCC 204508 / S288c) (Baker's yeast)) (P32657 whole entry, the tested form may be a part): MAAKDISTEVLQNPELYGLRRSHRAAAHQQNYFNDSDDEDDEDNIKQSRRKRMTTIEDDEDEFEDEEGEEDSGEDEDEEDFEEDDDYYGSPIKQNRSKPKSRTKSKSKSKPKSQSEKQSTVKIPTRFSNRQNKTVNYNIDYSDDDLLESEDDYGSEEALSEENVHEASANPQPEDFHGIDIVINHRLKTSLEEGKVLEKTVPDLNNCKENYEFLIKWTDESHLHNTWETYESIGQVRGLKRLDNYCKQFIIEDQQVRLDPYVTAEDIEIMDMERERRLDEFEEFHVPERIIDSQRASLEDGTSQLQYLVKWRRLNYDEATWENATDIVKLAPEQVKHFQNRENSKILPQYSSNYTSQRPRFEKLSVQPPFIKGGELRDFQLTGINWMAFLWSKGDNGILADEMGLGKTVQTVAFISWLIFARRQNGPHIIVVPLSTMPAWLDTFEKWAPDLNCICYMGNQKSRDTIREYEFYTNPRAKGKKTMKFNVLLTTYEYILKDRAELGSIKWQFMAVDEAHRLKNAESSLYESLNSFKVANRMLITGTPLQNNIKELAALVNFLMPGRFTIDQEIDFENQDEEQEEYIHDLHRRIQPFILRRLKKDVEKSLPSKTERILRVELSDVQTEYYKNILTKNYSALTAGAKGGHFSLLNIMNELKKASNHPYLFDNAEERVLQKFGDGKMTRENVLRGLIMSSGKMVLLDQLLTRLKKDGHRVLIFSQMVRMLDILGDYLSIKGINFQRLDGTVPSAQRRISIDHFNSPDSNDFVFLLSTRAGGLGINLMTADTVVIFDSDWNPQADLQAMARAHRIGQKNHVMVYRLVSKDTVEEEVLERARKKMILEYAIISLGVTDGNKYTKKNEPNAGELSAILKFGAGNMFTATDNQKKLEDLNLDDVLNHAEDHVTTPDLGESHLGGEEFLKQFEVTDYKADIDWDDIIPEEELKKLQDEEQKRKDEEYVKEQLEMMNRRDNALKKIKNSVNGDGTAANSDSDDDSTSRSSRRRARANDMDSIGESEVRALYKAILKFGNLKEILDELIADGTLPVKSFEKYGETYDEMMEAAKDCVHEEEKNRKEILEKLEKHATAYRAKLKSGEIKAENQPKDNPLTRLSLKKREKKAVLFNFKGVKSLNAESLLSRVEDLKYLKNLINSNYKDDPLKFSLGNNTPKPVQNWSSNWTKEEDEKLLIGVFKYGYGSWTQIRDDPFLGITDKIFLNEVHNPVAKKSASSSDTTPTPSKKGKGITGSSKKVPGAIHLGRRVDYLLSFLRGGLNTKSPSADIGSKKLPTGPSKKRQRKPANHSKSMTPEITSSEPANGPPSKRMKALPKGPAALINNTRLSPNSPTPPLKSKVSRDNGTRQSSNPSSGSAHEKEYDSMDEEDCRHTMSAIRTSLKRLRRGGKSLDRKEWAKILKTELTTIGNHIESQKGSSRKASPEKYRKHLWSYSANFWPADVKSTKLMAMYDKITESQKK

Sequence of Protein translocase subunit SecA (Escherichia coli (strain K12)) (P10408 whole entry): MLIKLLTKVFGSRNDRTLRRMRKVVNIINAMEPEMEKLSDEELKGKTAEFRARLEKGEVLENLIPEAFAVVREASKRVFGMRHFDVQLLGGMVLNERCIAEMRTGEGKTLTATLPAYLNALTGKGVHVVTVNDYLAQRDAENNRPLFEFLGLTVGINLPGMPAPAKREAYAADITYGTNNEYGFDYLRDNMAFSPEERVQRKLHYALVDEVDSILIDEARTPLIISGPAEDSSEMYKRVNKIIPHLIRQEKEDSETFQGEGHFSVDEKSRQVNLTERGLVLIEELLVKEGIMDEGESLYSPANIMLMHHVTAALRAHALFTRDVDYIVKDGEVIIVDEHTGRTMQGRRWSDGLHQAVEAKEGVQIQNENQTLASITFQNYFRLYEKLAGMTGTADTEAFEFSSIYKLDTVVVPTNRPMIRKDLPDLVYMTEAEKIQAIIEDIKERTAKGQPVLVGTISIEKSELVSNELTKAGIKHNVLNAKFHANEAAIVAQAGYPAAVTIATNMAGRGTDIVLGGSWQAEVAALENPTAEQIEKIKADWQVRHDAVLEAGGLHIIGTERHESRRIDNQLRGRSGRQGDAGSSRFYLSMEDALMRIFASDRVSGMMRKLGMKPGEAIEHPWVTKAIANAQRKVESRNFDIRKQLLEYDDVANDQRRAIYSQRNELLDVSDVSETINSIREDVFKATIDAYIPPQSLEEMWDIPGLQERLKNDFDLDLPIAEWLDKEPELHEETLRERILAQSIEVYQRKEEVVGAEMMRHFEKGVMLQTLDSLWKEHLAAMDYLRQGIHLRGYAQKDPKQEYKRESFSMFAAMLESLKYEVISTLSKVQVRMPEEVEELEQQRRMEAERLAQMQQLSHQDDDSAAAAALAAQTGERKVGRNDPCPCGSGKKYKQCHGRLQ

Row | Structure (SMILES) | Percent Effect [1] | Percent Effect [2] | Percent Effect [3] | Percent Effect [4] | Percent Effect (Trypanosoma cruzi) | Percent Effect [5] | Percent Effect [6] | Percent Effect (Homo sapiens) | Percent Effect [7] | Percent Effect [8] | Percent Effect [9]
1 | CC(C)c1nnc2n1CCN(CC(=O)N1CCc3ccccc3C1)C2 | -3.76% | 2.63% | -2.4% | 1.05% | 6.01% | -1.53% | -0.167% | 5.07% | 7.35% | 9.76% | -9.88%
2 | Cc1ccccc1CNC(=O)CN1CCN(Cc2nccn2C)CC1 | -1.84% | 21.6% | -6.67% | 6.22% | 2.74% | -10.8% | 18.4% | 2.02% | 8.37% | 25.9% | -9.21%
3 | CCn1cc(NC(=O)NCC(c2cccc(F)c2)N(C)C)cn1 (stereo unspecified) | 0.401% | 13.2% | 0.674% | 6.49% | -0.752% | 0.383% | 4.68% | -12.5% | 11.3% | 21.9% | -5.78%
4 | CN(C)c1cncc(C2CCN(C(=O)CO)CC2)n1 | -3.4% | 6.76% | 7.38% | 5.95% | 0.198% | 2.55% | 10.8% | 22% | 4.3% | 9.09% | -10.6%
5 | CN(Cc1nccn1CC(F)(F)F)C(=O)c1ccc(F)cc1F | -4.89% | 5.26% | 5.36% | 6.23% | -5.16% | -5.92% | 12.8% | -12.9% | 6.38% | 7.79% | 3.79%
6 | O=S(=O)(C1CC1)N1C[C@H]2CCC[C@@]2(COc2ccccn2)C1 | -0.747% | 14.7% | 2.3% | 3.09% | -4.32% | 5.81% | 15.3% | -6.25% | 3.17% | 10.3% | -5.69%
7 | COc1cc(CNCc2c(C)nn(C)c2N(C)C)ccc1C | -4.67% | -5.41% | -13.7% | 2.96% | 1.98% | -6.41% | 3.06% | -2.21% | 5.42% | 1.24% | 0.104%
8 | CCCn1nccc1C(=O)N1CCCN(CCCc2ccccc2)CC1 | -5.36% | 11% | -4.71% | 8.5% | 7.14% | -4.79% | 16.2% | 4.05% | 7.29% | 8.64% | -1.42%
9 | CCCc1n[nH]c(C2CN(C(=O)CCCn3cccn3)CCO2)n1 (stereo unspecified) | -4.8% | -4.17% | -0.0148% | -2.33% | -2.82% | -0.883% | 7.89% | -2.8% | -1.05% | -2.56% | 5.04%
10 | COCC1c2nnn(CC3CC3)c2CCN1C(=O)c1ccnnc1 (stereo unspecified) | -5.05% | 21.6% | -7.32% | 32.8% | 3.81% | 3.23% | 3.86% | -2.31% | 6.45% | 13.6% | -10.1%
11 | CO[C@H]1CCN(C(=O)Cc2ccccn2)[C@H]1Cc1ccncc1 | -0.476% | 16% | 1.42% | -1.93% | -4.53% | -2.56% | 8.02% | 7.43% | 3.19% | 11.5% | -2.72%
